GDH-TPI inh = counter-screen for M. tuberculosis FBA inhibitors: GDH-TPI coupled enzymes; AID 588335; 1.2% of 360,000 active; inhibition, % at 4.8 µM; GDH-TPI coupled enzyme counterscreen, NADH absorbance; in the data active means inhibition above about 30%;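 further: 0% = DMSO wells and 100% = wells lacking the enzyme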
PrPC surface inh = reduces human prion protein on the cell surface; P04156; cell surface PrPC, TR-FRET read-out; inhibition, % at 13.8 µM; 0.43% of 370,000 active; in the data active means inhibition above about 24%; further: 0% = median of the test wells and 100% = reference compound wells
3CLpro inhibitor = SARS-CoV 3CLpro protease inhibition; P0C6X7; recombinant SARS-CoV 3CLpro, quenched FRET peptide cleavage; inhibition, % at 6 µM; 0.14% of 290,000 active; AID 1706; in the data active means inhibition above about 12%
Vc quorum ag = inducers of Vibrio cholerae quorum light production without autoinducers; V. cholerae BH1578 lux reporter, luminescence, 6 h; activation, % at 18.7 µM; 0.16% of 350,000 active; AID 588436; in the data active means activation mostly above about 9.7%, no sharp cut-off
FBA Mtb inh = inhibitors of M. tuberculosis fructose-bisphosphate aldolase. P9WQA3. purified M. tuberculosis FBA, fluorescence read-out. inhibition, % at 1 µM. 2.3% of 360,000 active; in the data active means inhibition above about 27%;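 further: 0% = vehicle and 100% = reference inhibitor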
Target sequence (P9WQA3 whole entry, looked up): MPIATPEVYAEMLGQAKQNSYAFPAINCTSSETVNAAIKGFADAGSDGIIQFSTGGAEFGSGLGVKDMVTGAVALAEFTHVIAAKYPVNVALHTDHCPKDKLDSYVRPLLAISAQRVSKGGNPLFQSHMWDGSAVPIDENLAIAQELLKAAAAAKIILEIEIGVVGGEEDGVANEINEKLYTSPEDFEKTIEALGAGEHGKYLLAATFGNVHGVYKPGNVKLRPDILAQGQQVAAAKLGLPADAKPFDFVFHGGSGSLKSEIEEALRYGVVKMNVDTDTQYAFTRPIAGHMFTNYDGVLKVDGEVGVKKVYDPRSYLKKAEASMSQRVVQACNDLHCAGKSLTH
Starred values were filed as active, the others as inactive; i = inactive; nt = no result shown; + = active, no number. Sampled rows, rich in hits. Any-hit rate of the full collection: about 3.9%.

SMILES	GDH-TPI inh	PrPC surface inh	3CLpro inhibitor	Vc quorum ag	FBA Mtb inh
COc1ccccc1N(CCC#N)C(=O)CSc1nc(-c2ccccc2)cn1N	6.3	-2.2	4.4	29.4*	2.6
NC(=S)NN=Cc1nccc2c(N)cccc12	17.7	4.8	nt	-0.3	-8.0
Cc1ccc(C(=O)NNC(=O)c2nn(-c3ccc(F)cc3)ccc2=O)cc1	33.3*	-4.2	-4.3	-0.4	-4.5
CCn1c(=O)n(CC)c2cc(N3CCCC3)c(NC(=O)c3cccc(Cl)c3)cc21	2.7	1.9	-3.2	-0.6	0.1
N=c1c(C(=O)NCc2ccco2)cc2c(=O)n3ccccc3nc2n1CCc1ccccc1	8.8	-27.0	1.4	i	126.0*
COC(=O)[C@]12C[C@H](CC(=O)NCc3ccc(OC)c(OC)c3)C(=O)N(CCC3=CCCCC3)C1=C[C@H](C(C)C)O[C@@H]2C1CC1	nt	3.0	nt	nt	nt
COc1ccc(NC(=O)c2ccc(-c3ccc(OC)cc3)s2)cc1	11.1	-5.4	-1.9	-0.3	0.7
COc1ccc(C2=NOC(Cn3nc(-c4ccccc4)cc3C(=O)NCc3ccccc3OC)C2)cc1 (stereo unspecified)	1.7	-9.8	nt	0.4	-0.2
Cc1cc(=O)c2ccccc2s1	31.9*	7.1	1.9	i	-3.2
Cc1ccccc1N1C(=O)c2cccc3cccc(c23)C1=O	35.0*	-36.6	3.0	4.8	1.7
Cc1c(C)n2c3c(cccc13)CC2	-6.0	2.1	5.8	-0.1	-3.6
CC(Sc1ccc(S(=O)(=O)N2CCN(C)CC2)cn1)C(=O)Nc1cccc(Cl)c1Cl (stereo unspecified)	-5.5	7.2	nt	-1.3	0.6
N=c1oc2cc(O)ccc2cc1C(=O)Nc1nc2ccccc2s1	1.1	-0.5	-0.2	-0.2	+
Cc1cc(=O)oc2cc(OCC(=O)Nc3nccs3)ccc12	21.4	4.4	2.6	i	13.9
CN(c1ccccc1)c1ccc(/C=N/NC(=O)CC#N)cc1	31.3*	-7.8	7.0	-0.3	8.6
C=CCn1c(O)c(N=NC(=O)OC(C)(C)C)c2ccccc21	4.4	-2.3	-3.2	20.8	0.0
CN(C)CC(=O)Nc1ccc2c(c1)[C@H]1C[C@H](CC(=O)NCc3ccc4c(c3)OCO4)O[C@H](CO)[C@H]1O2	8.2	-1.2	nt	i	2.4
COC(=O)C1=CN(c2ccc(OC)cc2)C=C(C(=O)OC)C1c1cc(OC)c(OC)cc1OC	4.7	-2.2	7.0	1.6	3.6
CCCN1C(=O)/C(=C\C=C2/Sc3ccccc3N2CCO)SC1=S	-4.5	-1.3	1.8	-0.6	2.2
COc1cc(/C=N/Nc2nc(=O)[nH]nc2C)ccc1O	32.5*	-4.3	-0.6	-2.2	-5.9
CCOc1ccc(-c2cc(NC(=O)c3c(F)cccc3F)c(C(=O)O)s2)cc1	31.7*	10.8	6.9	0.5	-0.1
C(=NN=Cc1c[nH]c2ccccc12)c1c[nH]c2ccccc12	40.7*	3.2	nt	i	-2.9
CCOc1ccc(NC(=O)NCC2CCN(c3ccc(OC)cc3)C2)cc1 (stereo unspecified)	33.3*	-1.2	4.6	-0.5	4.8
CCOc1ccc(/C=C(\C#N)C(=O)Nc2ccccn2)cc1	37.8*	3.9	-4.8	i	0.8
CCCCNC(=O)Nc1nnc(-c2ccccc2)o1	-8.7	3.0	-1.9	i	21.6
SMILES	GDH-TPI inh	PrPC surface inh	3CLpro inhibitor	Vc quorum ag	FBA Mtb inh
O=c1c2oc3nc4c(cc3c2ncn1CCCc1ccccc1)CCCC4	2.9	5.3	4.2	-2.0	3.3
Fc1ccc(-n2c(-c3ccco3)nc3nc4ccccc4nc32)cc1	11.6	-3.6	-3.9	0.7	125.6*
Cc1noc(NS(=O)(=O)c2ccc(NC(=O)c3nn(-c4ccc(F)cc4)ccc3=O)cc2)c1C	32.3*	0.1	3.6	-0.5	-1.1
Nc1nn2cc(-c3ccc(Br)cc3)nc2c2ccccc12	7.6	13.3	-0.7	-0.2	145.7*
Cc1c(C(=O)N2CCCC2)sc(NC(=O)c2ccco2)c1C#N	30.7*	-7.1	-2.0	nt	-3.4
Cc1ccc(Cn2c(N/N=C/c3ccncc3)nc3c2c(=O)n(C)c(=O)n3C)cc1	26.1	-9.3	-8.4	-0.6	-5.7
COc1cc(OC)cc(-c2c(C#Cc3ccsc3)c3cc(-c4ccc(OC)c(F)c4)ccc3n2C)c1	32.3*	1.9	nt	-0.9	3.6
CNC(=O)COC(=O)c1ccc(-c2nc3ccccc3s2)s1	56.7*	-4.5	3.1	i	19.5
COc1ccccc1C(=O)Nc1nc(-c2ccc(S(=O)(=O)N3CCOCC3)cc2)cs1	0.6	24.9*	-5.9	-2.9	2.3
Cc1ccc(C(=O)/C=C2/NC(=O)CS2)cc1	31.1*	-4.3	-5.3	-0.2	-1.9
COc1cc(C2C(C#N)=C(N)Oc3cc(C)n(CC4CCCO4)c(=O)c32)cc2c1OCO2 (stereo unspecified)	4.4	3.7	1.6	0.0	3.5
Cc1ccc(S(=O)(=O)Oc2ccc(C3C4=C(CCCC4=O)OC4=C3C(=O)CCC4)cc2)cc1	12.8	-4.5	3.5	i	3.8
O=[N+]([O-])c1ccc(Cl)c(-c2ccc(/C=N/n3cnnc3)o2)c1	52.5*	-7.7	-2.3	-1.2	0.9
Nc1nc(NCc2ccccc2)nc(NCc2ccccc2)c1[N+](=O)[O-]	14.4	4.4	0.1	-0.2	0.1
COc1c(Br)cc(Br)cc1/C=N/n1c(C)nnc1C	0.3	-1.2	4.9	5.6*	0.9
COc1ccc(C=NNc2nc3c([nH]2)c(=O)n(C)c(=O)n3C)cc1	34.4*	-11.9	nt	-1.8	-1.4
O=C(O)CC1S/C(=N/N=C/C=C/c2ccccc2)NC1=O (stereo unspecified)	50.4*	-1.7	-1.3	-0.3	-2.4
Cc1ccc(OCCn2c(SCCO)nc3c(N)ncnc32)cc1	-2.2	3.7	2.0	-0.8	-0.8
Nc1nn(-c2ccccc2)nc1C(=O)OCc1ccccc1	6.0	-4.8	0.5	-2.0	177.3*
CC(=O)Nc1cccc2c1C(=O)N(c1ccc(C)cc1)C2=O	14.4	-4.8	0.0	16.7*	-6.7
Cc1ccc(OCCCC(=O)Nc2nc3ccccc3[nH]2)cc1	6.3	6.7	-2.4	-0.3	2.5
NC(=O)c1nn(-c2ccccc2)nc1N	4.9	2.6	-1.5	0.2	+
C[C@@H]1CN([C@H](C)CO)C(=O)CCCn2nncc2CO[C@@H]1CN(C)C(=O)Nc1ccc2c(c1)OCO2	6.2	-4.9	nt	-0.7	0.9
COc1ccc(-c2cc(C)no2)cc1S(=O)(=O)Nc1cccc(C)c1	-10.1	4.8	2.8	0.0	1.9
Cc1ccc(-c2nc3cc(C)c(Br)c(C)n3c2Cc2ccsc2)cc1	nt	10.0	nt	nt	nt
CC1C(=O)N2CCCc3cc(S(=O)(=O)Nc4ccccc4C(N)=O)cc1c32 (stereo unspecified)	-7.2	-7.8	nt	-8.2	6.5
CCN(CC)C(=O)C1=C(C)N(Cc2ccc(OC)cc2)C(=O)C(CC(=O)NC(c2ccccc2)c2ccccc2)C1 (stereo unspecified)	4.7	-1.8	nt	-0.4	-2.5
